Screens (PubChem)
Rows were chosen to be rich in hits. Some 12% of all compounds tested hit in one or more screens of this group.
Shiga toxin inh = A qHTS for Small Molecule Inhibitors of Shiga Toxin. 290,000 tested, 9.2% active. inhibition, % at 38.7 µM. AID 2315, 2010. Vero cells, Shiga toxin protein synthesis inhibition reporter; in the data active = inhibition mostly above about 28%, no sharp cut-off; inactive = mostly below about 43%; also: 0% is about no effect
Sm TGR block = qHTS Assay for the Inhibitors of Schistosoma Mansoni Peroxiredoxins. 360,000 tested, 3% active. purified TGR, DTNB reduction, TNB absorbance 405 nm. Schistosoma mansoni thioredoxin glutathione reductase (TGR), Q962Y6. AID 485364, 2010. Potency, µM (doses to about 114 µM), for inactives: at the highest dose activity change, negative = inhibition, hits mostly inhibitors; active = well fitted inhibition curve with a large enough effect; inconclusive = small, poorly fitted or top-dose-only effect; inactive = no such curve, though single readings can be large or run the other way; also: potency is read from the fitted curve at half-maximal effect; % is scaled to controls: 0 for no effect and ±100 for the full control effect; nearly all actives have a fitted effect of over 60% in size
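First, TGR (20 nM dispensed) and NADPH were mixed with compound. Second, a 15 min room-temperature incubation followed. Third, further NADPH and then DTNB were added to start the reaction. Finally, TNB absorbance was monitored kinetically.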
FMDV antiviral = High Throughput Screening for Foot and Mouth Disease Virus Antivirals. FMDV antiviral cell-based qHTS. Potency, µM (series often up to 57.9 µM), for the others: at the highest dose activity change, negative = inhibition, most hits filed as inhibitors. 410,000 tested, 1.2% active. AID 1159524, 2015; calls by dose curve; tested in HEK293T cells; also: read-out not given here; potency is read from the fitted curve at half-maximal effect; % is scaled to controls: 0 for no effect and ±100 for the full control effect; nearly all actives have a fitted effect of over 45% in size
CHX counter = Cycloheximide Counterscreen for Small Molecule Inhibitors of Shiga Toxin | cell reporter, cycloheximide protein synthesis inhibition counterscreen | max response, % | 300,000 tested, 12% active | AID 2314, 2010; in the data active = max response mostly above about 13%, no sharp cut-off; inactive = mostly below about 14%; also: read at 38.3 µM for the half of the compounds with a filed dose; 0% is about no effect
Active calls of the source: *; ? = inconclusive; nt = no result shown; + = active, no number; [ ] = another dose, or the depositor's remark.

SMILES	Shiga toxin inh	Sm TGR block	FMDV antiviral	CHX counter
CC(C)(C)OC(=O)NCCCCCNC(=O)c1[nH]cnc1C(=O)N[C@@H](CCCCNC(=O)OC(C)(C)C)C(=O)OC(C)(C)C	7	1%	-30%	7
CCc1ccc(NC(=S)Nc2cccc(OC)c2)cc1	67*	7%	35%	16*
CCOc1cc(C2Nc3ccccc3NC3=C2C(=O)CC(C)(C)C3)ccc1O (stereo not given)	7	-17%	6%	14*
CNC(=O)c1cnc2sc(N3CCC(C)CC3)nn2c1=O	nt	6%	33%	nt
O=C(Nc1ccc(F)cc1)c1oc2ccccc2c1NC(=O)C12CC3CC(CC(C3)C1)C2	nt	-1%	2%	nt
CC1CN(S(=O)(=O)c2cccc(C(=O)OCCOc3ccccc3)c2)CC(C)O1 (stereo not given)	nt	4%	?	nt
CCCn1c(NC(=O)c2cccc(S(=O)(=O)N3CCCC3)c2)nc2ccccc21	0	4%	32µM*	-8
CN(C)c1ccc(CNC(=O)Cn2ccc3cc(S(=O)(=O)N4CCCCCC4)ccc32)cc1	nt	?	0%	nt
CCOc1cc(-c2nnc(-c3ccco3)o2)cc(OCC)c1OCC	+	-2%	-21%	22*
Cc1cc(C)c2nc(C)cc(N/N=C/c3ccc(O)cc3)c2c1	-10	1%	0%	-12
Cc1ccccc1NC(=O)c1sc2nc3c(cc2c1N)CN(Cc1ccccc1)CC3	nt	79µM*	-58%	nt
COc1ccc(OCCN2CCC(C(=O)NC(c3ccccc3)c3ccc4ccccc4n3)CC2)cc1 (stereo not given)	nt	nt	-4%	nt
O=C(Nc1ccc(SC(F)F)cc1)c1cc(-c2ccc3c(c2)OCCO3)on1	nt	1%	?	nt
C=CCNc1nc(Cl)nc(Nc2ccc([N+](=O)[O-])cc2)n1	-7	2%	-8%	-1
O=[N+]([O-])c1ccc(-c2csc(N/N=C/c3cccnc3)n2)cc1	-7	-15%	-16%	3
CCCN1CCC(=O)N(CCSc2ccc(C)cc2)CC1	53*	44%	33%	38*
COc1cccc2cc(S(=O)(=O)c3ccc(F)c(C)c3)c(=O)oc12	nt	3%	-8%	nt
CCOc1ccc2oc(C(=O)Nc3ccc(C)cn3)c(C)c2c1	nt	nt	49%	nt
CC[C@H](C)[C@H](NC(=O)[C@H](Cc1ccccc1)NC(=O)[C@H](C)NC(=O)[C@H](CC(=O)O)NC(=O)[C@H](CCCCN)NC(=O)[C@H](CO)NC(=O)[C@@H]1CCCN1C(=O)[C@@H]1CCC(=O)N1)C(=O)NCC(=O)N[C@@H](CC(C)C)C(=O)N[C@@H](CCSC)C(N)=O	-8	nt	nt	6
O=[N+]([O-])c1cc(CN2CCOCC2)c2cccnc2c1O	6	35µM*	-7%	10
O=C(OCc1ccc(Cl)c(Cl)c1)c1ccccn1	20	2%	35%	13
Cc1cc(C)c(S(=O)(=O)N/N=C/c2ccc3c(c2)OCO3)c(C)c1	22	4%	10%	14*
COCCOC(=O)c1[nH]c2c(c1C)C(=O)CC(c1ccco1)C2 (stereo not given)	-4	45µM*	?	1
O=C(CCC1N=C2c3ccccc3N=C(SCc3ccccc3F)N2C1=O)NCc1ccccc1 (stereo not given)	nt	-2%	-12%	nt
Oc1[nH]c2ccccc2c1N=Nc1nc(Nc2ccccc2)nc(N2CCOCC2)n1	11	-3%	?	-1
SMILES	Shiga toxin inh	Sm TGR block	FMDV antiviral	CHX counter
Cn1ncc(Cl)c(Oc2ccc(C(C)(C)C)cc2)c1=O	-4	7%	1%	20*
CCn1cnc2sc(C(=O)Nc3ccc4c(c3)OCO4)c(C)c2c1=O	94*	0%	39%	38*
O=C(Nc1nc(-c2cccs2)cs1)c1ccc(S(=O)(=O)N2CCCC2)cc1	3	5%	10µM*	-6
COc1ccccc1N1CCN(C2CC(=O)N(c3ccccc3)C2=O)CC1 (stereo not given)	-21	?	-4%	0
FC(F)(F)c1ccccc1NC(=S)NN=C1CCCCCC1	32	10%	11%	33*
COCCCNc1oc(-c2ccc(COc3ccccc3C)o2)nc1C#N	nt	-8%	-21%	nt
COC(=O)c1ccc(C2Nc3ccccc3NC3=C2C(=O)CC(C)(C)C3)cc1 (stereo not given)	-6	3%	8%	-4
O=C(Nc1ccc(N2CCCC2)c(Cl)c1)c1cccs1	95*	nt	-6%	71*
CCOc1ccc(CNC(=O)C2CCCN(c3nc4c(C)cc(C)cc4s3)C2)cc1 (stereo not given)	nt	-4%	32%	nt
CCOc1ccccc1/C=C/C(=O)NCC(=O)N1CCC(N(C)C2CCCCC2C)CC1 (stereo not given)	-10	6.3µM*	-13%	-1
C=CCN1C(=O)/C(=c2\sc3nc(=O)c(Cc4ccc(OC)c(OC)c4)nn3c2=O)c2ccccc21	-15	0.63µM*	-6%	-1
Cc1cccc(OCC(=O)Nc2ccc(Cl)c(-c3nc4ncccc4o3)c2)c1C	nt	7%	-25%	nt
COc1ccccc1OCC(=O)Nc1nc(C)c(C)s1	91*	-20%	32%	27*
O=C(/C=C/c1ccc2ccccc2n1)c1cc(Br)ccc1O	80*	32µM*	50%	43*
COc1ccc(C(=O)/C=C/N(C)C)cc1	-24	-14%	15%	20*
COc1ccc(NC(=O)Cn2cc(C(=O)c3ccc(C)c(C)c3)c(=O)c3cc(OC)ccc32)cc1	nt	1%	6%	nt
COC(=O)C1(CO)NC(c2ccc(C)cc2)C2C(=O)N(c3ccccc3)C(=O)C21 (stereo not given)	-4	-15%	-5%	-2
O=C(Nc1ccon1)c1ccc(OC2CCCC2)cc1	92*	-1%	-6%	64*
c1ccc(-c2cccc(N3CC[C@@]4(CCCNC4)C3)c2)cc1	nt	nt	-10%	nt
COC(=O)C1CCN(C2=C(NS(=O)(=O)c3ccc(Cl)cc3)C(=O)c3ccccc3C2=O)CC1	20	?	-6%	17
O=C(/C=C/c1cccc([N+](=O)[O-])c1)NCc1ccco1	0	-24%	-7%	-4
CC(=O)Nc1cccc(-n2nnc(SCC(=O)Nc3ccc(F)c(Cl)c3)n2)c1	-8	-17%	-20%	-1
CC1CN(S(=O)(=O)c2cccc(C(=O)OCc3cc(=O)oc4cc(O)ccc34)c2)CC(C)O1 (stereo not given)	3	-10%	22µM*	-1
COCCn1c(=O)c(CCc2ccccc2)nc2cnc(OCc3ccccc3)nc21	nt	nt	-4%	nt
Cc1cccc(N=Nc2c(O)[nH]c3ccc(Br)cc23)c1	31*	-8%	37%	39*
SMILES	Shiga toxin inh	Sm TGR block	FMDV antiviral	CHX counter
CC1CCN(C(c2ccccc2)c2sc3nc(-c4ccco4)nn3c2O)CC1 (stereo not given)	nt	8%	9%	nt
Cc1ccc(CNC(=O)CCCCn2c(=O)c3ccccc3n(Cc3c(C)cc(C)cc3C)c2=O)cc1	nt	6%	-21%	nt
CCS(=O)(=O)c1ccc2oc(Nc3ccc(OC)c(OC)c3)nc2c1	16	-13%	52%	17
O=C(NN=Cc1ccc(N(CCCl)CCCl)cc1)C(=O)c1c[nH]c2ccccc12	nt	nt	2%	nt
COc1ccc(-n2nc(C(=O)NCC(=O)N3CCC4(CC3)OCCO4)c3ccccc3c2=O)cc1Cl	54*	5%	18%	23*
COc1ccc(/C=N/Nc2ccc([N+](=O)[O-])cc2)cc1Cn1cc([N+](=O)[O-])cn1	43	1%	?	11*
O=C(O)c1cccc(N=NN2CCOCC2)c1	39	1%[57.1 µM]	48%	18*
O=C(NCCc1ccccc1)/C(=N\O)c1ccccc1	52*	-3%	64%	45*
COc1ccccc1N(Cc1ccccc1)S(=O)(=O)c1cccc(C(=O)Nc2ncccc2C)c1	nt	14%	13%	nt
Cc1ccc2cc(CN(Cc3nnnn3C3CCCC3)C3CCCCC3)c(=O)[nH]c2c1C	70*	4%	nt	36*
COc1cccc(CC(=O)Nc2ccc(-c3nc4ccccc4s3)cc2)c1	nt	1%	20%	nt
COc1ccc2c(Sc3ccccc3)c(C(=O)NCCCN3CCCCC3)[nH]c2c1	nt	4%	-12%	nt
